Only a selection was taken, and hits are over-represented in it overall.
Ba CapD inh – inhibitors of Bacillus anthracis CapD enzyme; purified CapD enzyme, fluorescence intensity read-out; active compounds read low; z-score (no concentration beside the values); 140,000 tested, 0.23% active; AID 492967; in the data active means z-score mostly below about -2.9, no sharp cut-off; inactive means mostly above about -1.9
* hit, by the source's call.

SMILES | Ba CapD inh
CCN1CCN(C2=NC(=O)/C(=C/c3ccc(OCc4ccccc4)cc3)S2)CC1 | 0.49
COc1ccc(-c2noc(CSc3nnc(C)n3-c3ccc(Cl)cc3)n2)cc1 | -0.69
O=C(NCc1ccccc1)Nc1ccccc1 | -0.625
COC(=O)c1c(C)[nH]c(C(=O)CSc2ncnc3sc4c(c23)CCC4)c1C | -0.995
COc1cc(/C=C2/SC(=S)N(CC(=O)O)C2=O)cc(OC)c1OC | -1.47
CC1Cc2ccccc2N1C(=O)c1cccc(C(=O)N2c3ccccc3CC2C)n1 (stereo unspecified) | -0.45
C=C1SC(Nc2ccc(C(=O)OCC)cc2)=NC12CCCCC2 | 0.05
Cc1ccc(C)n1-c1cc(Cl)ccc1C(=O)O | -5.49*
Cc1cc(/N=C/c2cc(C)n(Cc3ccccc3)c2C)n(CCC#N)n1 | -1.58
CCC(Sc1nc2ccccc2s1)C(=O)O (stereo unspecified) | 0.87
CC1=NN(c2ccccc2)C(=O)/C1=C/c1coc2ccccc2c1=O | -0.445
Cc1ccc(S(=O)(=O)c2nc(NC3CCS(=O)(=O)C3)sc2Cl)cc1 (stereo unspecified) | 0.27
CC(C)(C)Sc1ccccc1CN1CCCCC1COC(=O)N1CCN(c2sc(S(N)(=O)=O)cc2[N+](=O)[O-])CC1 (stereo unspecified) | -0.525
Cc1ccc(C2C(C#N)=C(SCC(=O)N3c4ccccc4CC3C)NC3=C2C(=O)CCC3)o1 (stereo unspecified) | 0.665
O=C1OCCN1/N=C/c1ccc([N+](=O)[O-])o1 | -0.03
Cc1ccc2c(c1)C1CN(C)CCC1N2C(=O)CCCN1C(=O)c2ccccc2C1=O (stereo unspecified) | -0.175
Brc1ccccc1[C@@H]1Nc2ccccc2[C@@H]2C=CC[C@@H]21 | -0.465
Oc1c(C=Nc2ccc(Br)cc2)sc2ccccc12 | -1.42
CCCc1cc2c(=O)c(-c3ccc4c(c3)OCCO4)c(C(F)(F)F)oc2c(C=[N+](C)C)c1O | -1.51
CC(=O)Nc1cc2c(C)cc(=O)oc2c2c1OCC2=O | 47.6
NC(=O)CSc1sc(=S)sc1SCC(N)=O | -1.14
CC(=O)Nc1nc2ccccc2nc1Cl | -7.65*
Cc1ccc(N/N=C2/CCCNC2=O)cc1 | -2.66
O=C1NCCC/C1=N/Nc1ccccc1 | -3.88*
Cc1cc(C)n(-c2ccc(C(=O)O)cc2)n1 | 0.57
SMILES | Ba CapD inh
COc1ccc2c3c([nH]c2c1)C(C)=NCC3 | -0.09
C[N+]12CCC(CC1)C(OC(=O)C(O)(c1ccccc1)c1ccccc1)C2 (stereo unspecified) | -0.165
CC1(C)CC(=O)/C(=N/Nc2ccccc2)CO1 | -4.01*
CCCCn1c(CNC(=O)c2ccc(OC)cc2)nnc1SC(C)C | -0.24
CC1=NN(c2ccccc2)C(=O)/C1=C/c1cn(CC(O)CN2CCCCC2)c2ccccc12 (stereo unspecified) | -4.83*
CCc1ccc(-n2c(=S)sc3c(=O)[nH]c(SCC4OCCO4)nc32)cc1 | -1.52
CC(=O)Oc1ccc(C2Nc3ccc(C(=O)O)cc3C3C=CCC32)c(OC(C)=O)c1 (stereo unspecified) | -4.42*
